Screening data: PubChem BioAssay, The Scripps Research Institute Molecular Screening Center
TEAD-YAP block = TEAD-YAP interaction inhibition; HEK-TIYL cells, TEAD-Gal4/YAP UAS-luciferase luminescence; 640,000 compounds, 1.4% hits; inhibition, % at 9.12 µM; in the data active means inhibition above about 32%;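 further: 0% = median of test compound wells and 100% = reference inhibitor wells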
GPR151 activ = activators of human GPR151; Q8TDV0; PathHunter beta-arrestin GPR151 cells, luminescence; activation, % at 11.2 µM; 650,000 compounds, 1% hits; AID 1508602; in the data active means activation above about 4.9%;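 further: 0% = median of compound wells and 100% = cells with positive control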
MITF inh = inhibitors of human MITF. inhibition, % at 2.6 µM. AlphaScreen MITF homodimerization, bead proximity signal. 650,000 compounds, 0.91% hits; in the data active means inhibition above about 50%;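 further: 0% = vehicle wells with protein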
Target sequence (O75030 whole entry, looked up): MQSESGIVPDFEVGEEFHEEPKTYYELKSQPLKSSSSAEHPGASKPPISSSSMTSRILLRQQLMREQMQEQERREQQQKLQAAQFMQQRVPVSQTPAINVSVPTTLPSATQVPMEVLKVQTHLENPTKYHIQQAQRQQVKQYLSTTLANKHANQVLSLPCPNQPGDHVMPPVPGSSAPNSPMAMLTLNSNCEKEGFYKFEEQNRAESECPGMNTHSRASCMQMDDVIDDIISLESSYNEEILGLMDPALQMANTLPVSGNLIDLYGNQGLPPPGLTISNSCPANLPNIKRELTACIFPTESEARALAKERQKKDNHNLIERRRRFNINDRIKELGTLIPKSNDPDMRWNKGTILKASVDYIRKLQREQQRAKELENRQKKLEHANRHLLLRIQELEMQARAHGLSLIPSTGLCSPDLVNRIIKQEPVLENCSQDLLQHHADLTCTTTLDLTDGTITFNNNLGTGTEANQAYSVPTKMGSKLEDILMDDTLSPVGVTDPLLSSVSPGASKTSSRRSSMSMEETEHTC
FBW7 act = activators of human E3 ligase FBW7. Q969H0. AlphaScreen FBW7–phospho-cyclin E peptide binding, activator screen. normalized activity (activation), % at 26.1 µM. 650,000 compounds, 0.13% hits. AID 1259310; in the data active means normalized activity above about 1.9%;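 further: purified mutant Fbw7 with reduced substrate affinity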
GPR151 conf act = confirmation of human GPR151 activators; shares compounds with GPR151 activ; GPR151 PathHunter beta-arrestin cells, luminescence, 90 min; % of EA-reagent control over plate median; activation, % at 11.2 µM; 6,700 tested, under 10 active;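 active means mean percent activation across replicates above the confirmation screen cutoff of 4.91%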
GPR119 counter = counter-screen for GPR151 activators: effect on human GPR119. activation, % at 11.2 µM. 6,700 compounds, 0.3% hits. shares compounds with GPR151 activ. GPR119 PathHunter beta-arrestin cells, luminescence, 90 min; 0 = compound-well median, 100 = enzyme-acceptor control;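 active means mean percent activation in the counterscreen above 29.09%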;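 further: counterscreen on off-target GPR119 to flag nonselective hits from the GPR151 activator screen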
Starred values were filed as active, the others as inactive; . = not tested or not shown; ! = not active in a repeat. This is a sample that favours compounds with a hit; in the whole collection about 3.5% have one here.

SMILES | TEAD-YAP block | GPR151 activ | MITF inh | FBW7 act | GPR151 conf act | GPR119 counter
CCc1ccc(C(Nc2ccccn2)c2ccc3ccc(C)nc3c2O)cc1 (configuration not stated) | 22.5 | 3.0 | 21.9 | 0.1 | . | .
Cc1cccc(NC(=O)Nc2nnc(N3CCCCC3)s2)c1 | -49.8 | 5.6* | 4.9 | -0.1 | 0.1 | -2.4
O=C(NC(=S)N1CCOCC1)c1cc(-c2ccco2)nc2ccccc12 | 3.3 | 2.6 | -3.9 | -0.2 | . | .
CCN(CC)P(=O)(c1nc2ccccc2n1CC)N(CC)CC | 3.1 | 5.6* | 0.6 | 0.0 | -0.3 | -2.1
Cc1cnc(Nc2nccc3ccccc23)nc1Nc1ccc(N2CCOCC2)cc1 | 50.0* | 6.0* | 3.4 | -0.5 | 0.3 | -2.7
Cn1c(=O)c2c(ncn2Cc2ccc(C#N)cc2)n(C)c1=O | -3.1 | 0.1 | 4.8 | 0.1 | . | .
Cc1ccc(NC(=O)c2nc[nH]c2C(=O)Nc2ccc(C)cc2)cc1 | 2.6 | 2.4 | -21.9 | 0.0 | . | .
CCOC(=O)c1c(-c2ccccc2)oc2ccc(OCc3ccc(C(=O)OC)cc3)cc12 | -2.0 | 11.9* | -2.7 | 0.0 | 0.3 | 17.9
Cc1ccc(NC(=O)Nc2nnc(N3CCCCC3)s2)c(C)c1 | 0.9 | 7.4* | 4.0 | -0.2 | 0.3 | -2.8
O=C(N/N=C/c1ccc(O)cc1)c1cccs1 | -50.4 | -6.8 | 16.3 | -0.1 | . | .
CC1CCN(S(=O)(=O)c2cccc(-c3nnc(-c4cccc([N+](=O)[O-])c4)o3)c2)CC1 | 6.2 | 5.6* | 0.1 | -0.1 | 1.2 | 3.0
O=C(C[n+]1ccccc1)N/N=C/c1cccs1 | 8.2 | 6.1* | 12.0 | 0.0 | 0.6 | 1.9
O=C(Cc1csc(N2CCOCC2)n1)NNC(=S)Nc1ccc(Cl)cc1Cl | -3.2 | -0.7 | 17.4 | 0.2 | . | .
CCOC(=O)CCC(=O)Nc1ccc(S(=O)(=O)NC(C)C)cc1 | 0.9 | 0.4 | -10.9 | -0.3 | . | .
CC(=O)Nc1ccc(NC(=O)CSc2ncnc3c2cnn3-c2ccc(C)cc2C)cc1 | 10.0 | 5.2* | 3.4 | -0.2 | 0.1 | 7.9
COC(=O)c1cn(NC(=O)c2cccnc2Cl)c(=O)c2ccccc12 | -2.0 | -1.4 | 0.1 | -0.1 | . | .
O=C(On1c(-c2ccc(F)cc2)nc2ccccc2c1=O)c1ccc(Cl)cc1 | -3.1 | 5.1* | 3.5 | 0.2 | 1.0 | 13.1
Cc1cccc(CN2C(=O)CCC2CCNCc2ccccc2F)c1 (configuration not stated) | 6.3 | 7.1* | 13.4 | 0.0 | 0.9 | 8.4
O=C(CCCOc1ccc(Cl)cc1Cl)N1CCCCCC1 | -20.2 | 2.5 | 9.6 | -0.1 | . | .
CC1Sc2ccccc2N(Cc2ccc(C(F)(F)F)nc2)C1=O (configuration not stated) | -2.7 | 5.4* | 9.4 | 0.6 | 0.4 | 10.8
O=C1N(C2Cc3ccccc3C2)C[C@@H]2C[C@@H](c3cccc(-n4cccn4)c3)N3CCC[C@@]123 | 1.4 | 6.3* | -5.5 | 0.1 | 1.3 | 0.8
CC(C)(C)C(=O)NC(=O)Nc1ncc(S(C)(=O)=O)c(-c2ccc(C(F)(F)F)cc2)n1 | -0.7 | 8.0* | -2.7 | -0.1 | -0.7 | -5.3
COc1ccc(-c2ocnc2C(=O)NCCN2CCCCCC2)cc1OC | 2.7 | 1.5 | 13.5 | 0.1 | . | .
COc1ccc(-c2nc(N3CCN(C)CC3)[nH]c(=O)c2C#N)cc1 | -2.1 | -1.1 | 4.0 | 0.1 | . | .
Clc1ccc(SCCCCn2cncn2)cc1 | 5.4 | 9.2* | -3.8 | -0.1 | -0.2 | 4.7
SMILES | TEAD-YAP block | GPR151 activ | MITF inh | FBW7 act | GPR151 conf act | GPR119 counter
O=C1COc2cc(S(=O)(=O)N3CCC(Cc4ccccc4)CC3)ccc2N1 | 2.8 | 0.5 | 10.1 | 0.7 | . | .
O=C1CCC(N2CCCC2)CCN1Cc1ccccc1Cl (configuration not stated) | 0.3 | -0.2 | -0.4 | -0.1 | . | .
O=C(OCc1nc2ccccc2s1)C1CCN(C2=NS(=O)(=O)c3ccccc32)CC1 | -6.1 | 5.6* | 7.0 | -0.1 | 0.5 | 12.4
Cc1cccc(NC(=O)Nc2cnn(-c3cccc(C(=O)NOCc4ccccc4)c3)c2)c1 | -3.7 | 4.9* | 13.6 | 0.1 | -0.4 | -7.4
O=C(/C=C/c1cccc(Cl)c1)OCCN(C1=NS(=O)(=O)c2ccccc21)c1ccccc1Cl | -3.1 | 0.8 | -8.5 | 0.1 | . | .
COCC(C)NCC(O)COc1cc(Cl)ccc1Cl (configuration not stated) | 1.6 | 14.4* | 17.6 | -0.1 | 0.7 | 6.6
CCOC(=O)C1=C(C)NC2=C(C(=O)CC(C)(C)C2)C1c1ccc(OC)c(OC)c1OC (configuration not stated) | -13.8 | 11.8*! | 0.5 | 0.2 | 0.3 | 4.7
CN(Cc1ccccc1)C(=O)CSc1nnc(Nc2ccccc2)s1 | 0.0 | 1.1 | -9.2 | -0.2 | . | .
CCS/C(=C(\C#N)C(N)=O)c1ccc(-c2ccccc2)[nH]1 | 6.9 | 5.2* | -2.1 | -0.2 | 0.1 | 5.4
O=C(Nc1nnc(-c2ccc3c(c2)OCCO3)o1)c1ccccc1Oc1ccccc1 | 8.6 | -0.5 | 0.9 | 0.0 | . | .
COc1cc(C(Nc2cccc(C)n2)c2ccc3ccc(C)nc3c2O)ccc1O (configuration not stated) | -0.5 | 5.2* | -6.4 | -0.1 | 0.4 | 16.0
O=C(CSc1nnc(-c2ccco2)o1)c1ccc2c(c1)OCCO2 | 10.5 | 11.7* | 12.2 | 0.0 | 0.2 | -5.1
Clc1cc(NCCN2CCOCC2)ncn1 | 5.7 | 5.7*! | 12.0 | 0.3 | 0.6 | -4.1
N/C(=N\OC(=O)c1ccncc1)c1cccnc1 | -19.9 | 5.8* | 12.0 | 0.7 | -0.3 | 0.3
COc1c(S(=O)(=O)N2CCOCC2)ccc(Cl)c1Cl | -5.2 | -0.5 | 3.1 | 0.0 | . | .
CCOC(=O)c1cccc(NC(=O)c2ccccn2)c1 | -35.5 | -3.7 | -0.3 | 0.1 | . | .
CCOc1ccccc1N(CC(=O)Nc1ccccc1OC)S(C)(=O)=O | -2.9 | 8.9* | -0.3 | 0.0 | -0.4 | -9.2
CC1=C(C(=O)Nc2ccc(C)cc2C)C(c2ccccc2Br)NC(=S)N1 (configuration not stated) | -2.9 | 0.3 | 5.1 | -0.3 | . | .
CCS(=O)(=O)c1ncc(Cl)c(C(=O)Nc2ccccc2F)n1 | -6.3 | -0.3 | -3.3 | -0.1 | . | .
Cc1ccc(S(=O)(=O)NCC2(c3cccs3)CCOCC2)c(C)c1 | -1.4 | 7.3* | 4.4 | 0.3 | 1.4 | -6.2
